In PubChem BioAssay (Tox21):
Values joined by “and” are separate entries in the source; they are usually repeats but may differ in a detail not shown here. Identical values can stand only once. Records with an inconclusive call do not appear. Active and inactive are the calls of the source. Unless noted, the call rests on the fitted dose curve.

Assays:
[1] = qHTS assay to identify small molecule antagonists of the sonic hedgehog signaling (Shh) pathway (AID 1259369); further: nearly all actives have a fitted effect of over 45% in size; further: potency means the concentration at half of the fitted maximal effect
Method in brief: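 Conditioned medium drives Shh signalling in 3T3Gli1-Luc cells; compounds in DMSO co-applied, 24hr at 37 C, then luciferase luminescence.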

[2] = qHTS assay to identify small molecule agonists of the androgen receptor (AR) signaling pathway in the presence of an antagonist - cell viability counter screen (AID 1259379; active means well fitted curve in the direction sought with a large enough effect in the repeat runs; an effect the other way counts as inactive or inconclusive; further: nearly all actives have a fitted effect of over 25% in size; further: potency means the concentration at half of the fitted maximal effect)
Method in brief: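 A CellTiter-Fluor read-out measured viability of MDA-kb2 reporter cells (MMTV promoter with AR and GR response elements). Treatment: nilutamide 3.0uM final with compounds at 15 concentrations, 16 hr, 37C, 0% CO2.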

[3] = qHTS assay to identify small molecule agonists of the estrogen receptor beta (ER-beta) signaling pathway - cell viability counter screen (AID 1259380; active means well fitted curve in the direction sought with a large enough effect in the repeat runs; an effect the other way counts as inactive or inconclusive; further: nearly all actives have a fitted effect of over 30% in size; further: potency means the concentration at half of the fitted maximal effect)
Method in brief: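 Cells used were ER-beta-UAS-bla HEK293T in medium with 2% charcoal-stripped FBS. They were treated for 16 hr at 37C. Viability came from CellTiter-Glo luminescence.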

[4] = molecular target: Androgen receptor (Homo sapiens) (UniProt P10275); experiment: qHTS assay to identify small molecule agonists of the androgen receptor (AR) signaling pathway in the presence of an antagonist (AID 1259381); further: nearly all actives have a fitted effect of over 15% in size
Sequence of Androgen receptor (Homo sapiens) (P10275 whole entry, looked up): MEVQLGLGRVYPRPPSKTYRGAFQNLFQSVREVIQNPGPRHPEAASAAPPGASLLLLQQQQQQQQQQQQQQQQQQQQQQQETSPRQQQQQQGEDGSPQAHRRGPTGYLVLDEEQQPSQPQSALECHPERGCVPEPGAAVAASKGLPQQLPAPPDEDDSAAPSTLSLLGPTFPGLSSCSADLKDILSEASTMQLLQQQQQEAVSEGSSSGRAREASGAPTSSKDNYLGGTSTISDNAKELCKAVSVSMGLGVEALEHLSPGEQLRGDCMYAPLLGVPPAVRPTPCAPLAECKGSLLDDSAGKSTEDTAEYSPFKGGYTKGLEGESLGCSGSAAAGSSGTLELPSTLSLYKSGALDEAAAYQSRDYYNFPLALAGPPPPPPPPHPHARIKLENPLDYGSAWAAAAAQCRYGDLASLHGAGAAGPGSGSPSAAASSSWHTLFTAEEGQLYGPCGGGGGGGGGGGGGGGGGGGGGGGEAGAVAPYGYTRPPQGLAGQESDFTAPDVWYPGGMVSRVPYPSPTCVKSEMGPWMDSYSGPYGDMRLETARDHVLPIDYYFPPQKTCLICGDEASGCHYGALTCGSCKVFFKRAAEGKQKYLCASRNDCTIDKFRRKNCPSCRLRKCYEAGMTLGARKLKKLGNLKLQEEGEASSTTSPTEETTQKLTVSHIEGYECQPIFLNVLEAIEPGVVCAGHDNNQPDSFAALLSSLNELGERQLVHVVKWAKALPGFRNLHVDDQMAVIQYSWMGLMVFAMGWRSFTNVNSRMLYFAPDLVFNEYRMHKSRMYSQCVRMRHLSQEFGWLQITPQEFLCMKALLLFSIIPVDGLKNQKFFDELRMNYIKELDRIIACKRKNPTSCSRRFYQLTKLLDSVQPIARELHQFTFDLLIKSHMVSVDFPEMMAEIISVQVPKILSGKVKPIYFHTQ
Method in brief: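 Using human MDA-kb2 cells with an MMTV promoter–luciferase construct (AR and GR response elements), agonist activity is scored under 3.0uM nilutamide (final) co-treatment; 16hr incubation, 37C, luminescence readout via ONE-Glo.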

[5] = qHTS assay to identify small molecule antagonists of the estrogen receptor beta (ER-beta) signaling pathway - cell viability counter screen (AID 1259382; active means well fitted curve in the direction sought with a large enough effect in the repeat runs; an effect the other way counts as inactive or inconclusive; further: nearly all actives have a fitted effect of over 55% in size; further: potency means the concentration at half of the fitted maximal effect)
Method in brief: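 Agonist-stimulated (1nM E2) ER-beta-UAS-bla HEK293T cells are incubated with library compounds for 16 hr at 37C. Cell viability is then assessed in the reporter-assay wells by adding CellTiter-Glo and reading luminescence after 30 min.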

[6] = molecular target: Estrogen receptor (Homo sapiens) (UniProt P03372); experiment: qHTS assay to identify small molecule agonists of the estrogen receptor alpha (ER-alpha) signaling pathway in the presence of an antagonist (AID 1259383); further: top concentration of the series differs between compounds; nearly all actives have a fitted effect of over 15% in size
Sequence of Estrogen receptor (Homo sapiens) (P03372 whole entry, looked up): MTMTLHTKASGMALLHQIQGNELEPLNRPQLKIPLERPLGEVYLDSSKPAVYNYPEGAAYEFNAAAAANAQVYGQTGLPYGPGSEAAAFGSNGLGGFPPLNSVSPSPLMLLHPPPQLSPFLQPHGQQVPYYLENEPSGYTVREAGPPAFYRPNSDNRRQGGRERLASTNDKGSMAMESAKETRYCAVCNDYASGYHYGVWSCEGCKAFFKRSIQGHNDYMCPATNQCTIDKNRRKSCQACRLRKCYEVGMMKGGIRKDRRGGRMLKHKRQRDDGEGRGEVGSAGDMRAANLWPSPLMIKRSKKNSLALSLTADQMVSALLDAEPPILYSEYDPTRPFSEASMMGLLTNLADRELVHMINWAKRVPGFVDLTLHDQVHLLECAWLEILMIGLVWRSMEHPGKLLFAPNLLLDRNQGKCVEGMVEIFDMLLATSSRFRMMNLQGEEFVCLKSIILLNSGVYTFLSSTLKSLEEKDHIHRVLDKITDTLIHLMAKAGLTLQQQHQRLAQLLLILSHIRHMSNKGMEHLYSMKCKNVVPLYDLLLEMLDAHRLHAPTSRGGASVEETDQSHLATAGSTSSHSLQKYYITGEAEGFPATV
Method in brief: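 Using VM7Luc4E2 cells seeded 24hr before treatment, antagonist ICI-182,780 (10.0nM final) was added, followed by compounds at 15 concentrations. Plates incubated 22hr; ONE-Glo luminescence quantified reporter activity.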

[7] = qHTS assay to identify small molecule agonists or antagonists of the thyroid stimulating hormone receptor (TSHR) signaling pathway - wild type cell line counter screen (AID 1259384)
Method in brief: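 Wild-type HEK293 cells were plated 18 h at 37 C/5% CO2, pin-dosed with compound plus Ro20-1724 medium, held 30 min at room temperature, then given cAMP-d2 and anti-cAMP-cryptate; fluorescence was read after 1 h. Fifteen concentrations, triplicate.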

[8] = qHTS assay to identify small molecule agonists of the estrogen receptor alpha (ER-alpha) signaling pathway in the presence of an antagonist - cell viability counter screen (AID 1259386; active means well fitted curve in the direction sought with a large enough effect in the repeat runs; an effect the other way counts as inactive or inconclusive;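 further: cells exposed to compounds for 22 h at 37 °C before the viability read; nearly all actives have a fitted effect of over 30% in size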; further: potency means the concentration at half of the fitted maximal effect)
Method in brief: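 ICI-182,780 at 10.0nM final accompanies the compound titration (15 concentrations, 22hr, 37C) on VM7Luc4E2 cells. The CellTiter-Fluor fluorescence readout runs in the same wells as the luciferase assay.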

[9] = molecular target: Progesterone receptor (Homo sapiens) (UniProt P06401); experiment: qHTS assay to identify small molecule antagonists of the progesterone receptor (PR) signaling pathway (AID 1346795; active means well fitted inhibition curve with a large enough effect in the signal ratio in the repeat runs, not every such curve was filed as active; the % refers to the signal ratio; further: potency means the concentration at half of the fitted maximal effect)
Sequence of Progesterone receptor (Homo sapiens) (P06401 whole entry, looked up): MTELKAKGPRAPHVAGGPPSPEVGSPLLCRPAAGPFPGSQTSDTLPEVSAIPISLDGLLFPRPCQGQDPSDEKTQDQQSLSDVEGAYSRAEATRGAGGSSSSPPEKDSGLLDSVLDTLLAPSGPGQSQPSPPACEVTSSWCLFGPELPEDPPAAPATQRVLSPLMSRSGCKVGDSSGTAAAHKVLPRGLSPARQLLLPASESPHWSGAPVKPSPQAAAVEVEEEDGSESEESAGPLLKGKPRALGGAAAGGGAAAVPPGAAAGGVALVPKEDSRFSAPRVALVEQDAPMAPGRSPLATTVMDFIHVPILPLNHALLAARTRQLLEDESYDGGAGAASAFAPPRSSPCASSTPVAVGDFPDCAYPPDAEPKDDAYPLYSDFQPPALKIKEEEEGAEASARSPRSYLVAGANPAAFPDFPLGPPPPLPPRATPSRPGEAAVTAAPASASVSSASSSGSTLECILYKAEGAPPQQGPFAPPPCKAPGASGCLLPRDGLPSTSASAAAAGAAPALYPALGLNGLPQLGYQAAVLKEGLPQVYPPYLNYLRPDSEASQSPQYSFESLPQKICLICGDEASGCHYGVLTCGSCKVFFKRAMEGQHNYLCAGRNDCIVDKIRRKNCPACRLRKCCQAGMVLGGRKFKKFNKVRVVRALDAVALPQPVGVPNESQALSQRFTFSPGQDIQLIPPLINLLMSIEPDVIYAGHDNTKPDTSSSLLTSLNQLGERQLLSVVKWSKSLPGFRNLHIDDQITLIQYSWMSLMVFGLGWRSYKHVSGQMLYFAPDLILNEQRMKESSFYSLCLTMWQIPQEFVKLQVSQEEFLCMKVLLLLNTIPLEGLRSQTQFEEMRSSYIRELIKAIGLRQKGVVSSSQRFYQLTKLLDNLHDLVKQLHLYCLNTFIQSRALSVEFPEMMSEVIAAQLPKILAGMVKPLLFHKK
Method in brief: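 Beta-lactamase reporter, HEK293T PR-UAS-bla line; 2% charcoal-stripped FBS; 6 hr pre-incubation, 37C/5% CO2. Compound + R5020 1 nM final, 16 hr. LiveBLAzer B/G FRET substrate, 2 hr RT; fluorescence intensity read.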

[10] = qHTS assay to identify small molecule agonists of the TGF-beta/Smad signaling pathway - cell viability counter screen (AID 1346829; active means well fitted curve in the direction sought with a large enough effect in the repeat runs; an effect the other way counts as inactive or inconclusive; further: nearly all actives have a fitted effect of over 45% in size; further: potency means the concentration at half of the fitted maximal effect)
Method in brief: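 Same-well cytotoxicity: CellTiter-Glo added after the 2 hr room-temperature beta-lactamase substrate step, luminescence measured 30 min later; cells had 5 hr of compound at 37 C.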

[11] = qHTS assay to identify small molecule agonists of the TGF-beta/Smad signaling pathway (AID 1346859; active means well fitted activation curve with a large enough effect in the signal ratio in the repeat runs, not every such curve was filed as active; the % refers to the signal ratio; further: series mostly up to about 77 µM)
Method in brief: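 Read-out: fluorescence at 460 and 530 nm (405 nm excitation) after a 2 hr room-temperature incubation with beta-lactamase FRET substrate. SBE-bla HEK 293T cells had been treated with test compounds for 5 hr at 37 C.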

[12] = molecular target: Thyrotropin-releasing hormone receptor (Homo sapiens) (UniProt P34981); experiment: qHTS assay to identify small molecule antagonists of the thyrotropin-releasing hormone receptor (TRHR) signaling pathway (AID 1346877; active means well fitted inhibition curve with a large enough effect in the repeat runs, not every such curve was filed as active; further: series mostly up to about 51 µM)
Sequence of Thyrotropin-releasing hormone receptor (Homo sapiens) (P34981 whole entry, looked up): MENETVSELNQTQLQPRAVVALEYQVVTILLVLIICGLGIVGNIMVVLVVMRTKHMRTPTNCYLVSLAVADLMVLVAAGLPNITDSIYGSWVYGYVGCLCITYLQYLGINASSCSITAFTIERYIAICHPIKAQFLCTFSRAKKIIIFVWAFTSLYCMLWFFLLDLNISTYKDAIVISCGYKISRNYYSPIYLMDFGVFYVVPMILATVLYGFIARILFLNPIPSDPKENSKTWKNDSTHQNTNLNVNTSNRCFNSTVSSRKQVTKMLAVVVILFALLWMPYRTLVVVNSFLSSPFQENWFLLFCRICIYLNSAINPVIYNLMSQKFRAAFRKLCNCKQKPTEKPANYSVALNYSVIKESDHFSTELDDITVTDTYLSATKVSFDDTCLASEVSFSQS
Method in brief: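 Screening used HEK293 cells engineered with TRHR, with a brief 5 min room-temperature compound exposure preceding addition of TRH to 1 nM. The read-out was kinetic calcium-dye fluorescence, concentration-response from 15 doses in triplicate.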

[13] = molecular target: Thyrotropin-releasing hormone receptor (Homo sapiens) (UniProt P34981); experiment: qHTS assay to identify small molecule agonists of the thyrotropin-releasing hormone receptor (TRHR) signaling pathway (AID 1346891);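 further: HEK293 cells expressing TRHR with calcium dye readout; series mostly up to about 58 µM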
Method in brief: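 HEK293/TRHR cells, 1500 per well, 18 h 37 °C; Ca dye 2 h 37 °C; pin-tool compound addition (agonist mode); kinetic fluorescence 3 min, 1 s reads; 15 concentrations, triplicate.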

[14] = molecular target: Thyrotropin receptor (Homo sapiens) (UniProt P16473); experiment: qHTS assay to identify small molecule antagonists of the thyroid stimulating hormone receptor (TSHR) signaling pathway (AID 1259385); further: nearly all actives have a fitted effect of over 20% in size
Sequence of Thyrotropin receptor (Homo sapiens) (P16473 whole entry, looked up): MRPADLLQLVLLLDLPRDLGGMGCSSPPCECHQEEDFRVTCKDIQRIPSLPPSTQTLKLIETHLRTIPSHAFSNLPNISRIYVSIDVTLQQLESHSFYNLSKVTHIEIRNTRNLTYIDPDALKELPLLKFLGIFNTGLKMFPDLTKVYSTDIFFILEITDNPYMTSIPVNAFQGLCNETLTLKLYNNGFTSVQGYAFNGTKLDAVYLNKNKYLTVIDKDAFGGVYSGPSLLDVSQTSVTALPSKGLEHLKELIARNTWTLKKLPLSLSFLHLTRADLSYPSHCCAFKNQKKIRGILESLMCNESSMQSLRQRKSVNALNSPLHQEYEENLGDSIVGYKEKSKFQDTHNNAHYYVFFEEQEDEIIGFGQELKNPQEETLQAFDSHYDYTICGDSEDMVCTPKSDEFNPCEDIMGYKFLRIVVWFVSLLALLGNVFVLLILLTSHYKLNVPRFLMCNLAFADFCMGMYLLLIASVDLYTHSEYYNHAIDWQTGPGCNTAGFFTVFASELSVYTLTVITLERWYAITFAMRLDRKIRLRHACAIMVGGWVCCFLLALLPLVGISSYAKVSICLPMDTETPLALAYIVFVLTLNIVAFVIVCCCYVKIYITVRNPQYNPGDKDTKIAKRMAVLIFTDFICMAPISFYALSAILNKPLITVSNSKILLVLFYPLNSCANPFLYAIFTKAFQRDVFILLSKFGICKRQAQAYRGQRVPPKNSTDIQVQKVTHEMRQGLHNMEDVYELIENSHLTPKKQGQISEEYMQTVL
Method in brief: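 TSHR-HEK293 cells were plated and held 18 h at 37C/5% CO2, then given compound plus Ro20-1724 and stimulated with TSH at 1.5 ng/mL final. After 30 min at room temperature, cAMP was detected with cAMP-d2/anti-cAMP-cryptate (1 h) by fluorescence.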

[15] = molecular target: Estrogen receptor beta (Homo sapiens) (UniProt Q92731); experiment: qHTS assay to identify small molecule agonists of the estrogen receptor beta (ER-beta) signaling pathway (AID 1259377; active means well fitted activation curve with a large enough effect in the signal ratio in the repeat runs, not every such curve was filed as active; the % refers to the signal ratio)
Sequence of Estrogen receptor beta (Homo sapiens) (Q92731 whole entry, looked up): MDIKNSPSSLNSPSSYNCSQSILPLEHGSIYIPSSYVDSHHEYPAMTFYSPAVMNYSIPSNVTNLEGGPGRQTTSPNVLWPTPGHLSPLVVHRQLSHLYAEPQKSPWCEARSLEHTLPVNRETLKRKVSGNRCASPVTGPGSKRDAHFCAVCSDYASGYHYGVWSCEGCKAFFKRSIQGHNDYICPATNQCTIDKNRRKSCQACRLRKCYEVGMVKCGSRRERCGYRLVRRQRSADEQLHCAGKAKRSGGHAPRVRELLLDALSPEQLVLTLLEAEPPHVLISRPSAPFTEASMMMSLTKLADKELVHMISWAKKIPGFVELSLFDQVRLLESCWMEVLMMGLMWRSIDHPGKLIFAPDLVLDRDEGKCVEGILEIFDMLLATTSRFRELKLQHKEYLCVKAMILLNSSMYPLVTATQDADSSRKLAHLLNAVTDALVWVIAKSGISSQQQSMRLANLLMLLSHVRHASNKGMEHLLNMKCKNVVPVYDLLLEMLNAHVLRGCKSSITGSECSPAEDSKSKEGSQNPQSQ
Method in brief: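 Beta-lactamase reporter readout: fluorescence of LiveBLAzer B/G FRET substrate after 2 h at room temperature, following 16 h compound treatment of ER-beta-UAS-bla HEK293T cells at 37C in 2% charcoal-stripped FBS medium.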

[16] = molecular target: Progesterone receptor (Homo sapiens) (UniProt P06401); experiment: qHTS assay to identify small molecule agonists of the progesterone receptor (PR) signaling pathway (AID 1346784); further: nearly all actives have a fitted effect of over 30% in size
Method in brief: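 HEK 293T PR-UAS-bla reporter cells, 2% charcoal-stripped FBS; 6 hr settle at 37C/5% CO2, compound (DMSO) 16 hr, LiveBLAzer B/G FRET substrate 2 hr RT, fluorescence intensity read.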

[17] = qHTS assay to identify small molecule agonists of the progesterone receptor (PR) signaling pathway - cell viability counter screen (AID 1346799); further: nearly all actives have a fitted effect of over 45% in size
Method in brief: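 HEK293T PR-UAS-bla, 3,000 cells/well, 2% charcoal-stripped FBS; 6 h settle, compound 16 h at 37C/5% CO2; LiveBLAzer 2 h RT, then CellTiter-Glo 30 min RT, luminescence read.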

[18] = qHTS assay to identify small molecule antagonists of the TGF-beta/Smad signaling pathway - cell viability counter screen (AID 1346824; active means well fitted curve in the direction sought with a large enough effect in the repeat runs; an effect the other way counts as inactive or inconclusive; further: nearly all actives have a fitted effect of over 50% in size; further: potency means the concentration at half of the fitted maximal effect)
Method in brief: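 SBE-bla HEK 293T cells were plated overnight at 37 C, then given compounds in DMSO plus TGF-beta1 (added as 0.25 ng/mL solution) for 5 hr. After the bla read, CellTiter-Glo was added to the same wells and luminescence read after 30 min at room temperature.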

[19] = qHTS assay to identify small molecule antagonists of the progesterone receptor (PR) signaling pathway - cell viability counter screen (AID 1346798; active means well fitted curve in the direction sought with a large enough effect in the repeat runs; an effect the other way counts as inactive or inconclusive; further: series mostly up to about 92 µM; nearly all actives have a fitted effect of over 50% in size)
Method in brief: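 Luminescence readout (CellTiter-Glo, 30 min, RT) of viability in PR-UAS-bla HEK293T cells exposed to compound and R5020 agonist for 16 hr at 37C, 5% CO2; run in the same wells as the beta-lactamase reporter read.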

[20] = molecular target: Estrogen receptor beta (Homo sapiens) (UniProt Q92731); experiment: qHTS assay to identify small molecule antagonists of the estrogen receptor beta (ER-beta) signaling pathway (AID 1259378; active means well fitted inhibition curve with a large enough effect in the signal ratio in the repeat runs, not every such curve was filed as active; the % refers to the signal ratio)
Method in brief: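 ER-beta-UAS-bla HEK293T (GripTite) cells in 2% charcoal-stripped FBS medium were preincubated 6 hr at 37C, dosed with compound, then stimulated with 1 nM E2 (final) for 16 hr; beta-lactamase reporter read by B/G FRET fluorescence after 2 hr substrate loading.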

Measured: Potency

CCC(OC(C)=O)C(CC(C)NC)(c1ccccc1)c1ccccc1 (stereo not given)
active: [1] 30.9 µM | [2] 49 µM | [3] 49 µM | [5] 54.9 µM | [9] 54.9 µM
inactive: [4] | [6] | [7] | [8] | [10] | [11] | [12] | [13]

N#CC(C#N)=NNc1cccc(Cl)c1
inactive: [4] | [6] | [7] | [14] | [10] | [12] | [13]
active: [1] 1.09 µM | [2] 1.93 µM | [3] 15.4 µM | [8] 21.7 µM | [9] 13.7 µM

O=[N+]([O-])C(Br)Br
inactive: [1] | [15] | [3] | [4] | [5] | [7] | [8] | [16] | [9] | [17] | [18] | [10] | [11] | [13]

Clc1ccc(C(Cl)(Cl)Cl)cc1Cl
inactive: [1] | [15] | [3] | [5] | [6] | [16] | [9] | [19] | [18] | [10] | [11] | [12] | [13]

C#CCC1=C(C)C(OC(=O)C2C(C=C(C)C)C2(C)C)CC1=O (stereo not given)
inactive: [1] | [15] | [2] | [5] | [14] | [8] | [16] | [18] | [10] | [11] | [13]

COc1nc(C)nc(NC(=O)NS(=O)(=O)c2ccccc2Cl)n1
inactive: [1] | [20] | [2] | [3] | [5] | [6] | [7] | [14] | [8] | [16] | [19] | [17] | [18] | [11] | [12] | [13]

ClCBr
inactive: [1] | [20] | [2] | [5] | [6] | [7] | [14] | [8] | [16] | [9] | [19] | [18] | [10] | [11] | [12] | [13]

COc1ccc2[nH]cc(CCN(C(C)C)C(C)C)c2c1
inactive: [1] | [20] | [2] | [7] | [14] | [19] | [18] | [10] | [11]

CSC(=O)c1c(C(F)F)nc(C(F)(F)F)c(C(=O)SC)c1CC(C)C
active: [9] 30.5 µM
inactive: [1] | [15] | [2] | [5] | [6] | [14] | [16] | [19] | [17] | [18] | [10] | [11] | [13]

CN
inactive: [1] | [20] | [3] | [5] | [14] | [8] | [16] | [19] | [17] | [18] | [10] | [11] | [13]

C=CCBr
inactive: [1] | [2] | [3] | [5] | [6] | [7] | [14] | [8] | [16] | [9] | [19] | [18] | [10] | [11] | [13]

[O]=[Cr](=[O])([OH])[O][Cr](=[O])(=[O])[OH]
active: [1] 1.95 µM and 2.16 µM | [2] 27.6 µM and 54.4 µM | [3] 24.6 µM and 54.4 µM | [18] 27.8 µM and 24.5 µM | [10] 24.8 µM and 24.5 µM
inactive: [4] | [6] | [7] | [14] | [19] | [17] | [11]

c1ccc2nc(N3CCNCC3)ccc2c1
active: [3] 23.7 µM
inactive: [1] | [15] | [5] | [6] | [16] | [9] | [18] | [10] | [11] | [12] | [13]
